Measured values from the supplement of paper PMC8975748.
± gives the standard deviation of the averaged measurements.

Tests used:
[1] = tested on: Saccharomyces cerevisiae BY4741 SeMeCo community; test: mean cell size (pixel area) (pixels); higher = larger cells; details: 10 µM; 24 h; SM minimal medium
Procedure, shortened: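 Plates of 384 wells were acoustically predosed with drug at a final 10 µM in SM medium, and 70 µl of a Saccharomyces cerevisiae BY4741 preculture diluted from OD600 = 1.0 to OD600 = 0.3 was added for 24 h. The yeast formed a four-plasmid fluorescent community in which each plasmid complements one auxotrophy and carries a fluorescent marker. Fixed cells were imaged by automated confocal microscopy and analysed in Harmony for mean cell pixel area per well. Values are means of 3 replicates. Same SeMeCo high-content imaging drug screen: Selleck FDA-approved drugs at 10 µM, 24 h in SM medium, 384-well plates, 3 replicates.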

[2] = tested on: Saccharomyces cerevisiae BY4741 SeMeCo community; test: z-score of prototroph abundance vs DMSO median; higher = larger share of this subpopulation than in DMSO controls; details: 10 µM; 24 h; SM minimal medium; subpopulation (auxotrophy): Prototroph
Procedure, shortened: (§1)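 A Saccharomyces cerevisiae BY4741 community carried four plasmids, each restoring one auxotrophy and encoding a distinct fluorescent protein. It was pre-grown overnight to OD600 1.0, diluted to 0.3, and 70 µl was added to 384-well plates acoustically predosed with library drugs (10 µM final), then grown 24 h in minimal SM medium. Cells were paraformaldehyde-fixed and imaged by automated confocal microscopy, with single-auxotroph fluorescent strains setting thresholds and autofluorescence correction. Each subpopulation's abundance was scored as a z-score against the vehicle-well median.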

[3] = tested on: Saccharomyces cerevisiae BY4741 SeMeCo community; test: z-score of subpopulation abundance vs DMSO median, subpopulation auxotrophic for M; higher = larger share of this subpopulation than in DMSO controls; details: 10 µM; 24 h; SM minimal medium; subpopulation (auxotrophy): M
Procedure, shortened: as §1

[4] = tested on: Saccharomyces cerevisiae BY4741 SeMeCo community; test: z-score of subpopulation abundance vs DMSO median, subpopulation auxotrophic for L; higher = larger share of this subpopulation than in DMSO controls; details: 10 µM; 24 h; SM minimal medium; subpopulation (auxotrophy): L
Procedure, shortened: as §1

[5] = tested on: Saccharomyces cerevisiae BY4741 SeMeCo community; test: z-score of subpopulation abundance vs DMSO median, subpopulation auxotrophic for U; higher = larger share of this subpopulation than in DMSO controls; details: 10 µM; 24 h; SM minimal medium; subpopulation (auxotrophy): U
Procedure, shortened: as §1

[6] = tested on: Saccharomyces cerevisiae BY4741 SeMeCo community; test: z-score of subpopulation abundance vs DMSO median, subpopulation auxotrophic for H; higher = larger share of this subpopulation than in DMSO controls; details: 10 µM; 24 h; SM minimal medium; subpopulation (auxotrophy): H
Procedure, shortened: as §1

[7] = tested on: Saccharomyces cerevisiae BY4741 SeMeCo community; test: z-score of subpopulation abundance vs DMSO median, subpopulation auxotrophic for LU; higher = larger share of this subpopulation than in DMSO controls; details: 10 µM; 24 h; SM minimal medium; subpopulation (auxotrophy): LU
Procedure, shortened: as §1

[8] = tested on: Saccharomyces cerevisiae BY4741 SeMeCo community; test: z-score of subpopulation abundance vs DMSO median, subpopulation auxotrophic for LM; higher = larger share of this subpopulation than in DMSO controls; details: 10 µM; 24 h; SM minimal medium; subpopulation (auxotrophy): LM
Procedure, shortened: as §1

[9] = tested on: Saccharomyces cerevisiae BY4741 SeMeCo community; test: z-score of subpopulation abundance vs DMSO median, subpopulation auxotrophic for HU; higher = larger share of this subpopulation than in DMSO controls; details: 10 µM; 24 h; SM minimal medium; subpopulation (auxotrophy): HU
Procedure, shortened: as §1

[10] = tested on: Saccharomyces cerevisiae BY4741 SeMeCo community; test: z-score of subpopulation abundance vs DMSO median, subpopulation auxotrophic for UM; higher = larger share of this subpopulation than in DMSO controls; details: 10 µM; 24 h; SM minimal medium; subpopulation (auxotrophy): UM
Procedure, shortened: as §1

[11] = tested on: Saccharomyces cerevisiae BY4741 SeMeCo community; test: z-score of subpopulation abundance vs DMSO median, subpopulation auxotrophic for HLU; higher = larger share of this subpopulation than in DMSO controls; details: 10 µM; 24 h; SM minimal medium; subpopulation (auxotrophy): HLU
Procedure, shortened: as §1

[12] = tested on: Saccharomyces cerevisiae BY4741 SeMeCo community; test: z-score of subpopulation abundance vs DMSO median, subpopulation auxotrophic for HLM; higher = larger share of this subpopulation than in DMSO controls; details: 10 µM; 24 h; SM minimal medium; subpopulation (auxotrophy): HLM
Procedure, shortened: as §1

[13] = tested on: Saccharomyces cerevisiae BY4741 SeMeCo community; test: z-score of subpopulation abundance vs DMSO median, subpopulation auxotrophic for HUM; higher = larger share of this subpopulation than in DMSO controls; details: 10 µM; 24 h; SM minimal medium; subpopulation (auxotrophy): HUM
Procedure, shortened: as §1

[14] = tested on: Saccharomyces cerevisiae BY4741 SeMeCo community; test: z-score of subpopulation abundance vs DMSO median, subpopulation auxotrophic for LUM; higher = larger share of this subpopulation than in DMSO controls; details: 10 µM; 24 h; SM minimal medium; subpopulation (auxotrophy): LUM
Procedure, shortened: as §1

[15] = tested on: Saccharomyces cerevisiae BY4741 SeMeCo community; test: z-score of subpopulation abundance vs DMSO median, subpopulation auxotrophic for HLUM; higher = larger share of this subpopulation than in DMSO controls; details: 10 µM; 24 h; SM minimal medium; subpopulation (auxotrophy): HLUM
Procedure, shortened: as §1

[16] = tested on: Saccharomyces cerevisiae BY4741 SeMeCo community; test: z-score of subpopulation abundance vs DMSO median, subpopulation auxotrophic for HM; higher = larger share of this subpopulation than in DMSO controls; details: 10 µM; 24 h; SM minimal medium; subpopulation (auxotrophy): HM
Procedure, shortened: as §1

[17] = tested on: Saccharomyces cerevisiae BY4741 SeMeCo community; test: z-score of subpopulation abundance vs DMSO median, subpopulation auxotrophic for HL; higher = larger share of this subpopulation than in DMSO controls; details: 10 µM; 24 h; SM minimal medium; subpopulation (auxotrophy): HL
Procedure, shortened: as §1

| Compound | mean cell size [1] | z-score of prototroph abundance [2] | z-score of subpopulation abundance [3] | z-score of subpopulation abundance [4] | z-score of subpopulation abundance [5] | z-score of subpopulation abundance [6] | z-score of subpopulation abundance [7] | z-score of subpopulation abundance [8] | z-score of subpopulation abundance [9] | z-score of subpopulation abundance [10] | z-score of subpopulation abundance [11] | z-score of subpopulation abundance [12] | z-score of subpopulation abundance [13] | z-score of subpopulation abundance [14] | z-score of subpopulation abundance [15] | z-score of subpopulation abundance [16] | z-score of subpopulation abundance [17] |
| --- | --- | --- | --- | --- | --- | --- | --- | --- | --- | --- | --- | --- | --- | --- | --- | --- | --- |
| CCCCCCCCCCCCCCCCOP(=O)([O-])OCC[N+](C)(C)C [Miltefosine] | 7.76 ± 0.26 | -22.6 | -7.93 | -5.76 | -5.15 | -10.2 | 7.16 | -4.09 | 1.54 | 31.2 | 0.88 | 15.6 | 142 | 20.4 | 161 |  |  |
| CC(C[N+](C)(C)C)OC(N)=O (stereo not given) [Bethanechol chloride] | 12.5 ± 0.12 | -0.22 | -0.79 | 0.42 | 0.7 | 0.23 | 0.8 | -0.56 | 0.89 | -0.21 | 1.45 | 0.1 | -0.33 |  |  | 0.07 | -0.24 |
| CO[C@@H]1[C@@H](OC(N)=O)[C@@H](O)[C@H](Oc2ccc3c(O)c(NC(=O)c4ccc(O)c(CC=C(C)C)c4)c(=O)oc3c2C)OC1(C)C [Novobiocin Sodium] | 12.7 ± 0.19 | -1.53 | -0.26 | -0.72 | 0.65 |  | 0.73 | -0.47 | 2.61 | 0.58 | 1.49 | 0.81 | 2.57 | 1.43 | 0.56 |  | 1.28 |
| c1ccc(-c2ccc(C(c3ccccc3)n3ccnc3)cc2)cc1 (stereo not given) [Bifonazole] | 12.65 ± 0.082 | -0.9 | 3.3 | -1.29 |  | 1.08 | -0.8 | 0.64 | 1.01 | 0.46 | 0.9 | 2.32 | 0.21 | 0.94 |  | -0.61 | 1.27 |
| O=S1(=O)CCN(CN2CCS(=O)(=O)NC2)CN1 [Taurolidine] | 12.5 ± 0.25 | 0.42 | -0.34 | -0.57 |  |  | 0.35 | -0.78 | 0.18 | 0.3 | -0.43 | -0.64 | -0.52 | -0.43 |  | -1.08 | -1.35 |
| CO/N=C(\C(=O)N[C@@H]1C(=O)N2C(C(=O)O)=CCS[C@H]12)c1csc(N)n1 [Ceftizoxime sodium] | 12.3 ± 0.25 | 0.46 | 1.04 | -1.5 | -0.03 | -1.54 | -0.54 | -0.65 | -0.68 | 0.12 | -0.33 | -0.22 | 0.09 | -1.27 | -0.48 |  | -0.66 |
| N[C@@H]1CN(c2c(F)cc3c(=O)c(C(=O)O)cn([C@@H]4C[C@@H]4F)c3c2Cl)CC12CC2 [Sitafloxacin Hydrate] | 12.2 ± 0.062 |  | 0.3 | 0.29 | 1.07 | 0.2 | 0.44 | 0.69 | 1.54 | 1.53 | 0.03 | -0.5 | 0.81 | 0.98 |  | 0.61 | 0.18 |
